Screening results: PubChem BioAssay, National Center for Advancing Translational Sciences (NCATS)
A selection: hits, their analogues and other compounds. The true share with any hit is near 3.1%.
PLK1 PBD block: blocks phosphopeptide binding to human PLK1 polo-box domain; P53350; Plk1 PBD binding of FITC phosphopeptide, fluorescence polarization; Potency, µM, for inactives: max response, negative = inhibition, most hits filed as inhibitors; 360,000 compounds, 2.8% hits; AID 720504; also: potency is read from the fitted curve at half-maximal effect; series mostly up to about 57 µM; % is scaled to controls: 0 for no effect and ±100 for the full control effect; nearly all actives have a fitted effect of over 65% in size
VDR inh: blocks the human vitamin D receptor. P11473. VDR-SRC2-3 peptide fluorescence polarization, 2 h. Potency, µM, inactives show max response, negative = inhibition, most hits filed as inhibitors. 400,000 compounds, 0.93% hits. AID 504847; also: potency is read from the fitted curve at half-maximal effect; % is scaled to controls: 0 for no effect and ±100 for the full control effect
Target sequence (P11473 whole entry, looked up): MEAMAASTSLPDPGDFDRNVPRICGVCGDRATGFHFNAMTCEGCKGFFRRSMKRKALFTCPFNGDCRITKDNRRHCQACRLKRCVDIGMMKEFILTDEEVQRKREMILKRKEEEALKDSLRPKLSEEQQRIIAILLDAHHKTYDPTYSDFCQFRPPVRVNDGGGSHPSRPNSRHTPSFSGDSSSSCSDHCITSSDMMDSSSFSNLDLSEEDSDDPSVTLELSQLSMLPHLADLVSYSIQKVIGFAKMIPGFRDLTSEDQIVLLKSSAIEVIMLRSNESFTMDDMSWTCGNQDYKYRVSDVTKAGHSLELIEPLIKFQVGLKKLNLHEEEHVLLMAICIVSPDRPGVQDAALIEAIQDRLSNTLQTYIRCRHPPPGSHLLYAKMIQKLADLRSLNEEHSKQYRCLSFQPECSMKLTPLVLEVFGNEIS
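Compounds are added to VDR with labelled SRC2-3 coactivator peptide and held 2 h at room temperature. Inhibition of the VDR–peptide interaction is then read as a change in fluorescence polarization.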
Vif-A3F inh: inhibitors of Vif-A3F interaction; HeLa A3F-eYFP + Vif (tagged APOBEC3F with the HIV-1 protein that degrades it), YFP fluorescence increase; 390,000 compounds, 0.2% hits; AID 602313; Potency, µM (doses to about 46.1 µM), for inactives: at the highest dose activity, negative = active; also: potency is read from the fitted curve at half-maximal effect; % of control where 0% means no effect; nearly all actives have a fitted effect of over 65% in size
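HeLa cells stably expressing A3F-eYFP plus Vif, plated and incubated overnight at 37 deg C, then exposed to compounds overnight at 37 deg C. Blocked degradation read as raised yellow fluorescence (Ex 488/Em 500-530).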
TSHR antagonist: antagonists of human thyroid stimulating hormone receptor | P16473 | TSHR-expressing cells, TSH-stimulated cAMP HTRF, 2 h; hits give low values | activity change, negative = inhibition, % at 11.5 µM | 330,000 compounds, 0.2% hits | AID 504810;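 active = activity change below a set negative limit, meaning inhibition stronger than a set level, cut at about -70% in these data; inconclusive = activity change between two set negative limits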; also: % is scaled to controls: 0 for no effect and ±100 for the full control effect
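TSHR-expressing cells were treated with compounds, then stimulated with TSH at EC80 (4nM final) for 2 hours at 37 deg C. Cellular cAMP was measured by HTRF competition between lysate cAMP and cAMP-d2 for a cryptate-labelled anti-cAMP antibody.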
Vif-A3G inh: Vif-A3G binding inhibition; Q9HC16; HeLa A3G-eYFP + Vif (tagged APOBEC3G with the HIV-1 protein that degrades it), YFP fluorescence, overnight; Potency, µM (highest dose often 46.1 µM), inactives show at the highest dose activity, negative = active, actives largely listed as inhibitors; 410,000 compounds, 0.076% hits; AID 602310; also: potency is read from the fitted curve at half-maximal effect; % is scaled to controls: 0 for no effect and ±100 for the full control effect; nearly all actives have a fitted effect of over 60% in size
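Read-out is eYFP fluorescence (Ex 488/Em 500-530) from Vif-expressing HeLa A3G-eYFP cells; more signal means A3G escaped Vif-mediated degradation. Cells plated overnight, compound pinned in, incubated overnight at 37 deg C.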
The depositor's hits bear a star; ? = inconclusive; nt = not tested or not shown. Unless noted, calls follow the shape of the dose curve; as a rule, active = well fitted curve in the direction sought with a large enough effect; inconclusive = small, poorly fitted or top-dose-only effect, or another doubt; inactive = no such curve, though single readings can be large; an effect the other way counts as inactive or inconclusive.

SMILES	PLK1 PBD block	VDR inh	Vif-A3F inh	TSHR antagonist	Vif-A3G inh
CC(/C=C1\SC(=S)N(CCC(=O)Nc2cccc(C(=O)O)c2)C1=O)=C\c1ccccc1	24µM*	?	-13%	-9	4%
COc1ccc(-n2nc(C(=O)NCCCN3CCOCC3)c3ccccc3c2=O)c(OC)c1	21µM*	?	-12%	-6	3%
CC(C)C[C@@H](CC(=O)N[C@@H](CCC(=O)O)CC(=O)O)NC(=O)[C@@H]1CCCC[C@H]1NC(=O)C[C@@H](NC(=O)C[C@H](Cc1ccccc1)NC(=O)[C@@H]1CNCC[C@H]1N)C(C)C	nt	4%	nt	nt	nt
C(=C1c2ccccc2Oc2ccccc21)c1ccccc1	nt	nt	nt	nt	2%
O=C1CCCCCN1C(=O)c1ccccc1	-11%	-1%	-1%	nt	1%
CN(C)S(=O)(=O)n1cc(/C=C(\NC(=O)c2ccccc2Cl)C(=O)N2CCOCC2)c2ccccc21	-1%	3%	-2%	-5	4%
CC(C)(C)NC(=O)C(c1ccncc1)N(C(=O)Cn1nnc(-c2ccc(F)cc2)n1)c1ccc(F)cc1 (stereo not given)	-16%	-22%	-7%	0	6%
CN1CCN(c2ncc3nc(-c4cn(C)c5ccccc45)c(=O)n(CCC#N)c3n2)CC1	nt	-23%	nt	nt	nt
O=C(NS(=O)(=O)c1ccc(F)cc1)O[C@@H]1C(=O)c2cc(Br)ccc2O[C@H]1c1ccc2c(c1)OCO2	nt	-6%	nt	nt	nt
CSc1nc(O)c(C(c2ccc(F)cc2)c2c(O)nc(SC)[nH]c2=O)c(=O)[nH]1	?	?	?	nt	0%
O=C(CC(Nc1cccc(Cl)c1Cl)C(=O)O)c1ccccc1 (stereo not given)	-10%	?	0%	22	-7%
OCc1ccc(-c2ccc(-c3ccc(CO)s3)o2)s1	nt	10µM*	nt	nt	nt
COc1ccc(-c2nc3c4ccccc4ccn3c2Cc2ccsc2)cc1OC	3%	nt	nt	nt	8.9µM*
Cn1c(CN2CCOCC2)nc2cc(NC(=O)COc3ccccc3)ccc21	21µM*	?	-7%	-7	2%
COc1ccc(-c2ccc(OC)c(C3C4C=CCCC4(C)C(=O)N3Cc3ccccc3)c2)cc1 (stereo not given)	nt	0%	nt	nt	-4%
Nc1c(S(=O)(=O)O)cc(Nc2ccc(Cl)cc2)c2c1C(=O)c1ccccc1C2=O	nt	32µM*	nt	nt	nt
CC1=C/C(=N\OS(=O)(=O)c2ccccc2)C(C(C)C)=CC1=O	-15%	?	-15%	-84*	-18%
O=C(Nc1nc(=S)ss1)c1c(F)cccc1F	-4%	6%	3%	-3	2%
COc1[nH]c(/N=C/c2ccccc2)c(C#N)c1C#N	21µM*	-11%	-12%	11	-8%
COc1ccc(Cc2nnc(NS(=O)(=O)c3ccccc3)s2)cc1	?	6%	2%	-17	-13%
COc1ccc(/C=N/NC(=O)/C(=C/c2ccccc2)CCO)cc1	27µM*	?	-11%	9	1%
O=C(NNc1nc(=O)c2cccnc2s1)c1ccccc1O	27µM*	-5%	-2%	3	0%
COc1cc(C(=O)OCC(=O)c2cc(C)n(C)c2C)cc(OC)c1OC	17µM*	?	-5%	12	?
CNC(=O)c1cc2c(cn1)[nH]c1ccccc12	0%	5%	6%	-12	2%
CC(Oc1cccc(Cl)c1)C(=O)NCc1ccc(S(N)(=O)=O)cc1 (stereo not given)	19µM*	?	0%	-16	4%
SMILES	PLK1 PBD block	VDR inh	Vif-A3F inh	TSHR antagonist	Vif-A3G inh
COc1ccc(C(=O)c2ncc(C(F)(F)F)cc2Cl)cc1	24µM*	?	-6%	0	0%
O=C(O)c1cc(=O)c2cc(Cl)ccc2[nH]1	nt	11%	nt	nt	nt
CCCC(=O)N(C)c1ccc(/C=C2\C=Cc3ccccc32)cc1	nt	nt	nt	nt	-25%
Cc1cc(C)c2cc3c(N)c(C(=O)Nc4c(C)[nH]c(=O)[nH]c4=O)sc3nc2c1	12%	3%	22µM*	27	?
COc1ccc2c3c(ccc2c1)C(=O)/C(=C/O)CC3	4.2µM*	-29%	-17%	nt	-8%
CN1CCN(CC(O)COCCOc2ccc(Br)cc2)CC1 (stereo not given)	27µM*	25µM*	-2%	9	0%
CCOC(=O)C(Oc1ccc2c(-c3ccccc3)cc(=O)oc2c1C)c1ccccc1 (stereo not given)	4%	?	0%	31	0%
CC(C(=O)N(C)C1CCS(=O)(=O)C1)N1C(=O)/C(=C/c2ccc(F)cc2)SC1=S (stereo not given)	?	79µM*	-1%	-12	3%
O=C(O)c1ccc(N/N=C/c2cn(Cc3ccc(F)cc3)c3ccccc23)cc1	24µM*	?	0%	-22	0%
COc1ccc(-c2cccc(C3C4C=CCCC4(C)C(=O)N3Cc3ccccc3)c2)cc1 (stereo not given)	nt	-21%	nt	nt	-9%
O=S(=O)(c1cccnc1)N1CCN(c2nc(-c3cccs3)nc3ccccc23)CC1	nt	0%	nt	nt	2%
CCOC(=O)C1=C(C)N=c2s/c(=C/c3cccc(OCC(=O)O)c3)c(=O)n2C1c1ccc(F)cc1 (stereo not given)	nt	nt	nt	-16	nt
